Data as given in PubChem BioAssay AID624297 (National Center for Advancing Translational Sciences (NCATS), 2012).
About 6,200 (1.8%) of roughly 340,000 compounds were called active. Inconclusive results (about 10%) are left out. For the sample, actives were picked, then their nearest neighbours and some compounds at random. A number with no mark means an inactive call. The call rests on the fitted dose curve; in most records, active means well fitted activation curve with a large enough effect; inconclusive means small, poorly fitted or top-dose-only effect; inactive means no such curve, though single readings can be large or run the other way.

experiment: A quantitative high throughput screen for small molecules that induce DNA re-replication in SW480 colon adenocarcinoma cells.; further: nearly all actives have a fitted effect of over 55% in size; on re-replication activation: % of control where 0% means no effect; conditions: Hoechst DNA content imaging, 48 h; series mostly up to 46.1 µM; re-replication activation: at the top concentration
Description: H Molecular Libraries Probe Production Network [MLPCN] NIH Chemical Genomics Center [NCGC] MLPCN Grant: Fast Track K99 CA136555 Assay Provider: Melvin DePamphilis, NICHD, NIH Assay Overview Eukaryotic cells normally restrict genome duplication to once per cell division. When this process is aberrant, DNA re-replication occurs when cells reinitiate DNA replication before the first round of replication is complete. DNA re-replication induces the DNA damage response, arrests cell proliferation, and triggers apoptosis. The cell cycle components cyclin A, Cdt-1, Cdc6 and geminin are critical regulators of this process and their misregulation results in DNA re-replication in normal and cancer cells. To identify compounds that induce re-replication in normal cells, an image-based assay was used to measure DNA content of nuclei, as detected by the fluorescent DNA binding dye, Hoechst. Cell nuclei were imaged by a fluorescence scanning plate imager and compounds that induce DNA re-replication were identified by the increase of nuclei with elevated fluorescence intensity
For screening, 250 cells in 5 uL/well were dispensed into black clear 1536-well plates (Aurora) using a solenoid-based dispenser. Following transfer of 23 nL compound or DMSO vehicle by a pin tool, the plates were incubated 48 hr at 37 C and 5% CO2. After addition of 1 uL/well Hoescht stain, the plates were incubated 40 min at 37 C, 5% CO2 and total intensity of fluorescent objects (nuclei) were enumerated by an Acumen Explorer Ex3 (TTP LabTech) fluorescence scanning plate imager (405 nm excitation, 500-530 nm emission). Keywords: NIH Roadmap, MLPCN, MLI, MLSMR, qHTS, NCGC, DNA replication, cancer
Potency means the concentration at half of the fitted maximal effect.

SMILES	re-replication activation	Potency
CN(Cc1ccc(CNC[C@H]2O[C@@H](n3cnc4c(N)ncnc43)[C@H](O)[C@@H]2O)o1)S(C)(=O)=O	-0.482%	–
COc1ccc([N+](=O)[O-])cc1NC(=O)COC(=O)/C=C/c1ccco1	2.98%	–
O=C(Nc1cccc(Cl)c1N1CCOCC1)c1cccnc1	-21.8%	–
Cc1csc(NC(=O)c2ccc(-c3ccc(Cl)cc3Cl)o2)n1	–	13 µM (active)
COc1ccc(CNC(=O)COC(=O)C2=Cc3ccccc3OC2)cc1	2%	–
O=C(O)c1ccc(NC(=O)C2CCCCC2)cc1	-5.52%	–
CN(C(=O)COC(=O)Cn1cnc2c1c(=O)n(C)c(=O)n2C)C1(C#N)CCCCC1	5.85%	–
O=C(c1ccc(N2CCOCC2)c([N+](=O)[O-])c1)N1CCN(c2ccccc2F)CC1	-0.686%	–
Cc1noc(C)c1NC(=O)Nc1ccc2c(c1)C(=O)N([C@H](C)CO)C[C@H](C)[C@@H](CN(C)C(=O)Nc1ccc(C(F)(F)F)cc1)O2	-53.2%	–
O=C(Nc1ccc(Cl)cc1)C1c2cccc[n+]2CC(=O)N1Cc1ccc2c(c1)OCO2 (configuration not stated)	–	23.1 µM (active)
COc1cc(OC)cc(C(=O)N[C@H](C(=O)NNC(=O)c2ccc(Br)cc2)C(C)C)c1	3.18%	–
Cc1cc(N/N=C\c2ccc(Br)cc2)nc(-n2nc(C)cc2C)n1	–	8.2 µM (active)
CCN1CCC2(CC1)N=C(c1ccc(F)cc1)C(=S)N2C(=O)c1ccc(C)cc1	–	20.6 µM (active)
NS(=O)(=O)c1ccc(CCNC(=O)c2ccc(Cl)c(S(=O)(=O)N3CCCCCC3)c2)cc1	0.904%	–
O=C(NNC(=O)c1ccc(Cl)nc1)c1ccc(Br)cc1	-27.2%	–
O=[N+]([O-])c1ccc(COc2ccccc2CN2CCOCC2)cc1	-7.64% [at 9.22 µM]	–
COc1cc(NC(=O)COC(=O)c2cc(S(=O)(=O)N3CCOCC3)ccc2F)cc(OC)c1	2.2%	–
CCOc1ccccc1NC(=O)Cc1cccs1	-0.185%	–
N#Cc1nc(-c2cccc3ccccc23)oc1N	0.402%	–
O=C(COC(=O)c1cccnc1Cl)Nc1ccc(S(=O)(=O)N2CCOCC2)cc1	-6.59%	–
COc1cccc(C2CC(c3cccs3)=NN2C(=O)CSC2=NCCS2)c1OC (configuration not stated)	20%	–

SMILES	re-replication activation	Potency
CCCCN1C(=O)/C(=C2/C=CC=CN2C)SC1=S	3.3%	–
CCOC(=O)C1CCCN(C(=O)C2CCN(S(=O)(=O)c3ccc(Cl)c(C(F)(F)F)c3)CC2)C1 (configuration not stated)	-0.268%	–
O=C(NN=Cc1ccccc1)c1ccccc1	-1.63%	–
CCC(=O)Nc1sc(C(=O)N2CCCCC2)c(C)c1C#N	4.2%	–
C/C(=N\Nc1cccc(C(=O)O)c1)c1ccc2c(c1)Nc1ccccc1S2	–	8.2 µM (active)
Cc1cccc2cc3c(N)c(C(=O)N4CCCc5ccccc54)sc3nc12	–	5.17 µM (active)
COc1ccc(/C=N/NC(=O)C(C)N(c2ccc(OC)cc2)S(C)(=O)=O)cc1 (configuration not stated)	–	18.4 µM (active)
Cc1cc(NC(=O)CN2C(=O)NC(CC(C)C)C2=O)no1 (configuration not stated)	-8.09%	–
C/C(=N\Nc1ccccc1)c1cccs1	-8.99%	–
CCOc1ccc(-c2cc(C(=O)N/N=C/c3ccc(O)cc3)c3ccccc3n2)cc1	–	18.4 µM (active)
Nc1ccc2c(c1)C(O)c1ccc(Cl)cc1-2 (configuration not stated)	21.7%	–
COc1ccc(-c2c(C)cc3oc(=O)cc(-c4ccccc4)c3c2C)cc1F	40.3%	–
O=C(Cc1ccc(Cl)cc1)NC1CCS(=O)(=O)C1 (configuration not stated)	-9.59%	–
CCC(C)C1(C2CCCC2)NC(=O)NC1=O (configuration not stated)	-5.75%	–
CC(NC(=O)c1ccccc1)C(=O)OCC(=O)Nc1cccc(S(=O)(=O)N2CCCC2)c1 (configuration not stated)	-5.24%	–
COc1ccc(CN2C(CC(=O)Nc3cccnc3)c3ccc(C(F)(F)F)cc3S2(=O)=O)cc1 (configuration not stated)	-6.2% [at 9.22 µM]	–
CCCN=C1N(C)C[C@@H]2[C@@H]3C(=O)N(Cc4ccccc4)C(=O)[C@@H]3[C@](C)(C(=O)OC)N12	0.326%	–
Cc1cccn2c(=O)c3cc(C(=O)NCC4CCCO4)c(=N)n(Cc4ccc(F)cc4)c3nc12 (configuration not stated)	–	8.2 µM (active)
Cc1ccc(C(C(=O)NCC2CCCO2)N(C(=O)c2snc(C(N)=O)c2N)c2ccc(C(C)C)cc2)o1 (configuration not stated)	–	18.4 µM (active)
COc1cc(C(=O)OCC(=O)NC23CC4CC(CC(C4)C2)C3)cc(OC)c1OC	-125%	–
FC(F)(F)c1nnc2c3ccccc3c(Cl)nn12	–	2.59 µM (active)

SMILES	re-replication activation	Potency
CC(NC(=O)COC(=O)c1ccc2ccccc2n1)c1ccccc1 (configuration not stated)	-3.09%	–
Cn1c(=O)[nH]c2c(c(C(=O)O)nn2C)c1=O	-4.09%	–
O=C(Nc1nnc(Cc2ccccc2)s1)c1cnccn1	-0.0264%	–
CN(C)C(=O)CCc1ccc2c3c([nH]c2c1)[C@]1(CCC2CCCC2)[C@@H](C(=O)N2CCOCC2)C[C@H](CC(=O)NCc2ccco2)C(=O)N1CC3	19.7% [at 9.22 µM]	–
Cc1ccn(CC(=O)N2N=C(C(F)F)CC2(O)C(F)F)n1 (configuration not stated)	–	0.517 µM (active)
CCOc1cc(C(=O)N(Cc2ccccc2)c2ccc(C)cc2)ccc1OCC(=O)N1CCOCC1	-7.41%	–
Cc1cc(C)nc(N/N=C/c2c(C)oc3ccccc23)n1	4.88%	–
COC(=O)c1ccc(N2CCOCC2)c(NC(=O)c2ccc3c(c2)OCCO3)c1	2.41%	–
O=C(Nc1cccc(Br)c1)C1CC(=O)N(C2CCCC2)C1 (configuration not stated)	3.19%	–
Cc1cccn2c(=O)c3cc(C(=O)N4COCC4(C)C)n(C)c3nc12	-3.11%	–
CCOC(=O)CCC(NC(=O)c1ccc(CNc2nc3cc(C(F)(F)F)ccc3nc2C(=O)OCC)cc1)C(=O)OCC (configuration not stated)	0.999%	–
Cc1ccnc(NC(=O)C2CCN(S(=O)(=O)c3c(C)c(C)cc(C)c3C)CC2)c1	–	16.4 µM (active)
CCCC(O)(c1ccccc1)C(c1ccccc1)c1ccccn1 (configuration not stated)	-10.4%	–
CC1O[C@@H](OC2C(O)C(C)O[C@H](OC(=O)[C@]34CCC(C)(C)C[C@H]3C3=CCC5[C@@]6(C)CC(O)C(O[C@@H]7OC(CO)C(O)[C@@H](O)[C@@H]7O)[C@@](C)(C(=O)O)C6CC[C@@]5(C)[C@]3(CO)CC4)C2O[C@H]2OC(C)[C@@H](O[C@@H]3OCC(O[C@@H]4OC(CO)C(O)[C@H](O)C4O)[C@@H](O)[C@@H]3O)[C@H](O)C2O)C(O)C(O)C1O (some centres not stated)	-10.5%	–
CCN1CCN(C(=O)CSc2ccc(C)cc2)CC1	-1.89%	–
COC(=O)c1ccc(C)c(NC(=O)Cn2c(C)csc2=O)c1	5.59%	–
Cn1cc(C(=O)c2ccc(Cl)cc2Cl)cc1C(=O)NN	-5.57%	–
CCNC(=O)CSc1nc(-c2ccccc2)cs1	2.29%	–
COc1cc(OC)cc(C(=O)NCC(=O)OCC(=O)NC(C)CCc2ccccc2)c1 (configuration not stated)	-29.4%	–
Cc1ccnc(NC(=O)c2ccoc2C)c1	1.1%	–
